Only some compounds are listed: those with a hit (about 5.7% of all), similar ones and a draw of the others.
PI4K2A block = PI4K2A (human) kinase inhibition | Q9BTU6 | purified PI4K2A, ADP-Glo luminescence, 1 h; stronger effect = lower value | activity change, negative = inhibition, % at 76.9 µM | actives 0.13% (n = 420,000) | AID 1346378; in the data active means activity change below about -50%; inconclusive means mostly about -30% to -49%
Target sequence (Q9BTU6 whole entry, looked up): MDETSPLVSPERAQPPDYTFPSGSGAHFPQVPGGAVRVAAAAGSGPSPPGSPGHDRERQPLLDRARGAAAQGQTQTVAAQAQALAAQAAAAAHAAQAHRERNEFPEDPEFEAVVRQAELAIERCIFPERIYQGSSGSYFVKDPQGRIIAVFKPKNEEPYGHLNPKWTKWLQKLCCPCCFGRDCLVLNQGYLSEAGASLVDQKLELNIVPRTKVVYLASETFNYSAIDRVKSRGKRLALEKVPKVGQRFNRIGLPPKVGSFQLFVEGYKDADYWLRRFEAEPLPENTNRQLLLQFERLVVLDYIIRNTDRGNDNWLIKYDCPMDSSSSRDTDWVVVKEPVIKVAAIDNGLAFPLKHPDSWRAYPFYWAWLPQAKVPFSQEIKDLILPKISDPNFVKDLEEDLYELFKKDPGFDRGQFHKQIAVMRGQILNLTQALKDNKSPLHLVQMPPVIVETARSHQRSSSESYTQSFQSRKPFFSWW
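ADP-Glo luminescence measured ADP generated by PI4K2A enzyme (4 ug/mL before mixing) with 1.2 mM PI substrate (pre-mix) and 300 microM ATP (pre-mix). Tris pH7.5 buffer with MgCl2, Triton X-100; 1 h reaction at ambient temperature.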
Giardia killer = Giardia lamblia killing. AID 540267. Giardia lamblia trophozoite viability. activity change, % at 7.66 µM, hits read low. actives 0.15% (n = 340,000); in the data active means activity change below about -80%; inconclusive means between about -30% and that limit;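 further: parasites exposed to compound for two days anaerobically before the ATP read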
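ATP-content bioluminescence gauges trophozoite survival. Cells (100/well) receive compound and incubate anaerobically for 48 hrs at 37 deg C; detection reagent follows for 15-30 min at room temperature.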
KB-3-1 cytotox = KB-3-1 parental cell cytotoxicity | Potency, µM (series often up to 46.1 µM), actives largely listed as cytotoxic | actives 1.4% (n = 400,000) | KB-3-1 viability, CellTiter-Glo ATP luminescence, 72 h; further: nearly all actives have a fitted effect of over 60% in size
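KB-3-1 parental drug-naive adenocarcinoma cells in DMEM/10% FBS, incubated 72 h at 37 C with pin-transferred compounds across a concentration series. Viability by CellTiter-Glo luminescence; concentration-response curves fitted after normalization.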
Nrf2 block = inhibitors of Nrf2 signaling. A549 ARE-Fluc reporter, luciferase luminescence, 18-24 h. Potency, µM (doses to about 46 µM), most hits filed as inhibitors. actives 2.1% (n = 360,000); further: nearly all actives have a fitted effect of over 60% in size
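Nrf2 function is reported as luminescence of an ARE-controlled luciferase in A549 cells. Compounds were tested at several concentrations, and a CellTiter-Fluor read on the same wells flagged cytotoxicity.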
A549 tox-1 = counter-screen for Nrf2 inhibitors: cytotoxicity in A549 cells; A549 ARE-Fluc cells, CellTiter-Fluor viability, 18-24 h; Potency, µM (doses to about 46 µM), actives largely listed as inhibitors; actives 0.16% (n = 390,000); AID 504648
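A549 ARE_Fluc cells in 5% FBS OPTI-MEM were exposed to compounds in concentration-response for 18-24 h at 37 deg C. Viability was read by CellTiter-Fluor fluorescence (Ex 405/Em 525) after 30 min, before the luciferase read.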
KB-V1 MDR tox = kills drug-selected multidrug resistant KB-V1 cells; KB-V1 MDR cells viability, CellTiter-Glo, 72 h; Potency, µM (doses to about 46.1 µM), usual class: cytotoxic; actives 3.4% (n = 400,000); further: nearly all actives have a fitted effect of over 60% in size
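KB-V1 cells (P-gp-expressing MDR subline of KB-3-1) in phenol-red-free DMEM with 10% FBS were exposed to library compounds over a concentration series for 72 h at 37 degrees C. Viability read by CellTiter-Glo luminescence; concentration-effect curves fitted after normalization.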
FLuc enzyme inh = blocks purified firefly luciferase in Nrf2 counterscreen. shares compounds with Nrf2 block. purified firefly luciferase, luminescence inhibition. Potency, µM (titrated, usually from 57.5 µM), most hits filed as inhibitors. actives 4% (n = 1,400); further: nearly all actives have a fitted effect of over 65% in size
A549 tox-2 = A549 cytotoxicity, Nrf2 inhibitor counterscreen. shares compounds with Nrf2 block. A549 ARE-Fluc cells, cytotoxicity counterscreen. Potency, µM (doses to about 46.1 µM), most hits filed as inhibitors. actives 2% (n = 1,400). AID 720523;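 further: cells exposed to compounds for 18 to 24 hours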
Nrf2 ARE inh = Nrf2 inhibition confirmed, A549 ARE-luciferase; shares compounds with Nrf2 block; A549 ARE-firefly luciferase reporter, luminescence; Potency, µM (top dose mostly 46.1 µM), hits mostly inhibitors; actives 74% (n = 1,400); further: nearly all actives have a fitted effect of over 65% in size
Hits are given with their value; 0 = inactive; ? = inconclusive; - = no result given. Unless noted, the call rests on the fitted dose curve; in most records, active means well fitted curve in the direction sought with a large enough effect; inconclusive means small, poorly fitted or top-dose-only effect, or another doubt; inactive means no such curve, though single readings can be large; an effect the other way counts as inactive or inconclusive.

SMILES	PI4K2A block	Giardia killer	KB-3-1 cytotox	Nrf2 block	A549 tox-1	KB-V1 MDR tox	FLuc enzyme inh	A549 tox-2	Nrf2 ARE inh
COc1ccc(NC(=O)Cc2ccc(Cl)c(Cl)c2)cn1	0	0	0	0	0	0	-	-	-
C/C(CC(C)C)=N/Nc1ccc([N+](=O)[O-])cc1[N+](=O)[O-]	0	0	0	?	0	0	-	-	-
Cn1c(SCC(=O)N2CCc3ccccc3C2)nnc1-c1ccncc1	0	0	0	0	0	0	-	-	-
C=CCn1c(COc2ccc(C)cc2)nnc1SCc1ccc([N+](=O)[O-])cc1	0	-	-	-	-	-	-	-	-
COc1ccc(C(=O)OCCCN(C)C2CN(Cc3cn(Cc4ccccc4C(F)(F)F)nn3)S(=O)(=O)C2)cc1OC (centres undefined)	0	-	-	-	-	-	-	-	-
COc1cccc(-c2nc3c(C#N)c[nH]n3c2NC2CCCCC2)c1	0	-	0	0	0	0	-	-	-
Nc1cc(=O)[nH]c(SCc2ccccc2Cl)n1	0	0	0	0	?	0	-	-	-
CC1CCN(S(=O)(=O)c2ccc3c(c2)c(=O)c(C(=O)NCc2cccs2)cn3C)CC1	0	0	0	0	0	0	-	-	-
Fc1ccc(/C=C/c2ccc3ccccc3n2)cc1	-	-	11.6µM	-	-	0	0	?	7.31µM
Cc1ccc(/C=C2/SC(=S)N(CCCC(=O)Nc3ccc(O)cc3)C2=O)cc1	0	0	?	9.2µM	?	?	?	?	13µM
N#Cc1nc(-c2ccco2)oc1N1CCN(c2cccc(Cl)c2)CC1	0	0	?	1.8µM	0	0	0	?	10µM
Cc1ccc(NC(=O)C2CCN(S(=O)(=O)c3ccc4c(c3)NC(=O)C(C)S4)CC2)cc1Cl (centres undefined)	0	0	?	1.3µM	?	?	0	0	9.2µM
CC(C)CCNC(=O)C(c1ccncc1)N(Cc1cccs1)C(=O)Cn1nnc(-c2ccc(F)cc2)n1 (centres undefined)	0	0	?	2.59µM	?	0	0	?	1.46µM
COc1ccccc1[C@]1(C)ON(c2ccccc2C(F)(F)F)C1=O	0	0	0	0	0	?	-	-	-
NC(CO)c1csc(Nc2ccc(C(F)(F)F)cn2)n1 (centres undefined)	0	-	0	-	-	0	-	-	-
O=C(NC1CCCC1)C1(C(=O)C2CC2)CC(c2ccccc2C(F)(F)F)=NO1 (centres undefined)	0	-	-	-	-	-	-	-	-
CCN(CC)C(=O)Nc1ccc(OCC(O)CNC(C)(C)C)c(C(C)=O)c1 (centres undefined)	0	-	-	-	-	-	-	-	-
C[C@@H](CN1CC(=O)NC(=O)C1)N1CC(=O)NC(=O)C1	0	-	-	-	-	-	-	-	-
COc1cc2c(cc1OC)C(CC(=O)O)N(C(=O)Nc1cc(OC)c(OC)c(OC)c1)CC2 (centres undefined)	0	-	-	-	0	-	-	-	-
COCCCNC(=O)C[C@H]1C[C@@]2(C(=O)OC)C(=C[C@H](C3CCCC3)O[C@@H]2C)N(Cc2ccco2)C1=O	0	-	-	-	-	-	-	-	-
O=C(NNc1ccnc2cc(Cl)ccc12)C1CCCCC1	0	0	5.8µM	3.3µM	0	?	?	0	2.6µM
Cn1c(-c2ccccc2)c[n+]2c1-c1ccccc1C2	0	0	?	?	0	0	0	0	1.6µM
Cc1ccc(CSc2nnc(-c3ccc(NC(=O)CCc4ccccc4)cc3)n2C)cc1	-	-	0	-	-	0	-	-	-
C=CC[n+]1c(-c2ccc(C)cc2)csc1Nc1ccc(NC(C)=O)cc1	0	0	?	6.5µM	0	?	0	0	6.5µM
CCOC(=O)c1c(NC(=O)Cn2c(C)nc3ccccc32)sc2c1CCC2	0	0	0	5.8µM	0	0	0	0	?
SMILES	PI4K2A block	Giardia killer	KB-3-1 cytotox	Nrf2 block	A549 tox-1	KB-V1 MDR tox	FLuc enzyme inh	A549 tox-2	Nrf2 ARE inh
Nc1nc(-c2ccco2)nn1C(=O)c1ccc(Cl)cc1	0	0	0	7.3µM	0	0	0	0	4.1µM
CCN(CC)S(=O)(=O)c1ccc2oc(SCC3CN=C(c4ccc(OC)cc4)S3)nc2c1 (centres undefined)	0	0	?	6.5µM	0	?	0	0	?
CCOC(=O)N1CCN(C(=O)COc2ccc3c(c2)C(=O)CC(C)(C)O3)CC1	0	0	0	0	0	?	-	-	-
FC(F)(F)c1cccc(N2CCN(c3ncnc4c3nc3n4CCCC3)CC2)c1	0	-	-	1.6µM	0	-	0	0	2.1µM
CC1(C)OC(=O)Nc2ccc(Br)cc21	0	-	-	-	-	-	-	-	-
Cc1ccc(-c2cc(-c3nnc(SCC(=O)N4c5ccccc5Sc5ccccc54)n3N)[nH]n2)cc1	0	-	-	-	-	-	-	-	-
COc1cccc(C2C=C(c3ccccc3)Nc3c(C(=O)Nc4ccccc4)cnn32)c1OC (centres undefined)	0	-	-	2.3µM	0	-	0	0	?
O=C(Nc1cccc(S(=O)(=O)C(F)F)c1)c1ccc(S(=O)(=O)N2CCCC2)cc1	0	0	0	5.8µM	?	0	0	0	?
CCN(CC)C(=O)CC[C@H]1CC[C@]2(CCCN(CC3CC3)C2)O1	0	-	-	-	-	-	-	-	-
CCn1c(SCC(=O)Nc2ccccc2-c2ccccc2)nnc1-c1ccc(Cl)cc1	0	-	-	-	-	-	-	-	-
C[C@]12C=CC(=O)C=C1CC[C@@H]1[C@@H]2[C@@H](O)C[C@@]2(C)[C@H]1CC[C@]2(O)C(=O)COC(=O)CCC(=O)NCCc1ccc(O)cc1	0	0	0	0.12µM	0	0	0	8.2µM	5.8µM
O=C(C1CCN(S(=O)(=O)c2ccccc2)CC1)N1CCN(c2ccccc2)CC1	0	0	0	0	0	0	-	-	-
CCC(=O)c1ccc(OCc2ccc(C(=O)c3ccccc3)cc2)cc1	0	0	?	7.3µM	?	10µM	0	0	8.2µM
COc1cc(C(C[N+](=O)[O-])c2c(C)[nH]c3ccccc23)cc(OC)c1OC (centres undefined)	0	0	?	0	0	?	-	-	-
